As a reminder, the AC50 is the midpoint of the concentration-response curve, whichever way the signal moves.

Assay [1] is described as follows: TOX21_p53_BLA_p2_viability: Viability Assessment in the Tox21 HCT-116 p53 Agonism Beta-lactamase Assay, Phase 2 (AID 2283591).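 Further: actives lower the ATP signal meaning cytotoxicity.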 The method in brief: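 HCT116 p53-bla cells, 4000/well, dosed after 5 h plating (217-fold dilution of DMSO stocks) and incubated 16 h at 37C. Viability taken as cellular ATP by CellTiter-Glo luminescence after 30 min RT; signal loss marks cytotoxicity.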

The target in assay [2] is Cellular tumor antigen p53 (Homo sapiens) (UniProt P04637). Kind of assay: TOX21_p53_BLA_p2_ratio: Tox21 HCT-116 p53 Agonism Beta-lactamase Assay, Ratio, Phase 2 (AID 2283592). The method in brief:
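Readout: blue/green (460/530 nm) FRET emission ratio after 2 h CCF4-AM loading at room temperature, excitation 405 nm. HCT116 p53 bla cells, 16 h compound exposure at 37C, 5% CO2; agonist direction fitted against DMSO baseline.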

Assay [3] has the same target. In words: TOX21_p53_BLA_p3_ratio: Tox21 HCT-116 p53 Agonism Beta-lactamase Assay, Ratio, Phase 3 (AID 2283596). In short, it runs like this: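 Cells were seeded at 4000/well, rested 5 h at 37C, then dosed with DMSO compound solutions (217-fold dilution) for 16 h. CCF4-AM substrate was loaded for 2 h at room temperature, and the 460/530 nm emission ratio was fitted for gain of signal versus DMSO.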

The target is the same in assay [4]. In words: TOX21_p53_BLA_p5_ratio: Tox21 HCT-116 p53 Agonism Beta-lactamase Assay, Ratio, Phase 5 (AID 2283599). The method in brief: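 HCT-116 p53-bla cells (4000/well) plated 5 h, dosed with compound (217-fold DMSO dilution) for 16 h at 37 C; CCF4-AM substrate 2 h at room temperature. Activity is the 460/530 nm emission ratio (405 nm excitation), fitted in gain-of-signal direction versus DMSO.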

Assay [5] is described as follows: TOX21_p53_BLA_p5_viability: Viability Assessment in the Tox21 HCT-116 p53 Agonism Beta-lactamase Assay, Phase 5 (AID 2283600). In short, it runs like this: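 ATP luminescence (CellTiter-Glo, 30 min, RT) served as the viability read-out, with loss of signal indicating cytotoxicity. Compounds in DMSO were pinned at a 217-fold dilution onto 4000 cells/well and incubated 16 h, 37C.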

The target in assay [6] is Cellular tumor antigen p53 (Homo sapiens) (UniProt P04637). Kind of assay: TOX21_p53_BLA_p4_ratio: Tox21 HCT-116 p53 Agonism Beta-lactamase Assay, Ratio, Phase 4 (AID 2283601). In short, it runs like this: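 HCT-116 p53 beta-lactamase reporter cells (4000/well) preincubated 5 h, then compound (217-fold dilution of DMSO stock) for 16 h at 37C. CCF4-AM substrate added 2 h at room temperature; 460/530 nm emission ratio fitted upward versus DMSO.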
Chain of Cellular tumor antigen p53 (Homo sapiens) (P04637 whole entry, looked up): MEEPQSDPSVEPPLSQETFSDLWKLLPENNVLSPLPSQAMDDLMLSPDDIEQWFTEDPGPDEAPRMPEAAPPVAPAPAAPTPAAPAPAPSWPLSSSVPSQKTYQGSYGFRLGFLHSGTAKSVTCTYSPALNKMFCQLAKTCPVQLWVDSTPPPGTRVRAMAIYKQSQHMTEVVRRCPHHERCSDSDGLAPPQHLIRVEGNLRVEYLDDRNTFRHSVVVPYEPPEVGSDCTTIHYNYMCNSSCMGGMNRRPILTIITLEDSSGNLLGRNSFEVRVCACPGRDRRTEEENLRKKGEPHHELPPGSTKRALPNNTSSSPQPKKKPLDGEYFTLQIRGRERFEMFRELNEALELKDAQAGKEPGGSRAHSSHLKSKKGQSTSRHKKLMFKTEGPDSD

The nature of assay [7]: TOX21_p53_BLA_p4_viability: Viability Assessment in the Tox21 HCT-116 p53 Agonism Beta-lactamase Assay, Phase 4 (AID 2283597).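 Further: hits lower the luminescence signal meaning cytotoxicity.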 The method in brief:
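ATP content by CellTiter-Glo luminescence, 30 min RT, read after the beta-lactamase ratio step. Cells: HCT116, 4000/well, compound added after 5 h, exposure 16 h at 37C. Signal loss = reduced viability.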

Structures are written as SMILES. Results filed as inconclusive are left out. Calls of active or inactive are those of the source. How the source made its calls: active means hit-call score of the fitted dose curve at least 0.9, where 1 is the maximum; inconclusive means response in the unintended direction; inactive means score below 0.9.

On to `NCCOS(=O)(=O)O`, for which the compound was called inactive in assay [1], in assay [2], in assay [3], in assay [4], in assay [5] and in assay [6].
As to `Cc1nnc2n1-c1sc(Br)cc1C(c1ccccc1Cl)=NC2`, the call in assay [1], in assay [2], in assay [3], in assay [4], in assay [5] and in assay [6] was inactive.
For the compound `CC(=O)C1CCOC1=O` (configuration not stated), the result in assay [1], in assay [2], in assay [3], in assay [4], in assay [5] and in assay [6] was inactive.
`Cc1coc2c1CCC(C)C2` (configuration not stated): the result in assay [1], in assay [2], in assay [7] and in assay [4] was inactive.
On to `C=CCOC(C)=O`, for which the outcome in assay [1], in assay [2], in assay [3], in assay [4], in assay [5] and in assay [6] was inactive.
Regarding `CC(C)NCC(O)c1ccc(N)c(C#N)c1` (configuration not stated), the call in assay [1], in assay [2], in assay [3], in assay [5] and in assay [6] was inactive.
As for `OP(O)c1ccccc1`, the outcome in assay [1], in assay [2], in assay [3], in assay [4], in assay [5] and in assay [6] was inactive.
On to `OCC(Br)CBr` (configuration not stated), for which the compound was classed as inactive in assay [1], in assay [2], in assay [3], in assay [4] and in assay [6].
In the case of `C=CC(C)(CCC=C(C)C)OC(=O)c1ccccc1N` (configuration not stated), the call in assay [1], in assay [2], in assay [3], in assay [4], in assay [5] and in assay [6] was inactive.
`C=CCSSCC=C`: the call in assay [1], in assay [2], in assay [7] and in assay [5] was inactive. The AC50 in assay [3] is 57.5 µM (active).
Take `Clc1cc2c(cc1Cl)Oc1cc(Cl)c(Cl)cc1O2`: the call in assay [1], in assay [2], in assay [7] and in assay [4] was inactive.
As for `COC(=O)C(Br)CBr` (configuration not stated), the result in assay [1], in assay [2], in assay [4] and in assay [6] was inactive. The AC50 in assay [3] was 48 µM (active).
In the case of `CCCN1CCC[C@@H]2Cc3nc(N)ncc3C[C@H]21`, the call in assay [1], in assay [2], in assay [7] and in assay [4] was inactive.
As to `C[C@H]1[C@@H]2Cc3ccc(O)cc3[C@@]1(C)CCN2C`, the outcome in assay [1], in assay [2], in assay [3], in assay [4], in assay [5] and in assay [6] was inactive.
As for `COc1ccc(C=O)cc1O`, the call in assay [1], in assay [2], in assay [3], in assay [4] and in assay [6] was inactive.
As to `COCCC#N`, the compound was classed as inactive in assay [1], in assay [2], in assay [3], in assay [7], in assay [5] and in assay [6].
Turning to `CNC(=O)Oc1cc(C)c(N(C)C)c(C)c1`, the result in assay [1], in assay [2], in assay [3] and in assay [4] was inactive.
Consider `C=CCN(C1=NCCN1)c1c(Cl)cccc1Cl`, for which the compound was classed as inactive in assay [1], in assay [2], in assay [3] and in assay [4].
On to `CC(C)(C)NC[C@H](O)c1ccc(O)cc1Cl`, for which the compound was classed as inactive in assay [1], in assay [2] and in assay [7].
As to `Cn1c(N)nc2c3cccnc3ccc21`, the outcome in assay [1], in assay [2], in assay [3], in assay [7], in assay [4] and in assay [6] was inactive.

For the origin of these results see PubChem BioAssay (EPA / NIEHS).
